Compound activity as filed in PubChem BioAssay.
A selection: hits, their analogues and other compounds. The true share with any hit is near 7.9%.
MARV entry inh: qHTS for inhibitors of binding or entry into cells for Marburg Virus; Marburg virus pseudotyped entry inhibition, cell reporter; Potency, µM (series often up to 37.8 µM), for the others: top-dose activity change, negative = inhibition, usual class: inhibitors; hit rate 1.8% among 300,000; AID 540276, 2011; calls by dose curve; tested in HEK293 cells; further: potency means the concentration at half of the fitted maximal effect
HCMV antiviral: qHTS Assay for inhibitors of the human cytomegalovirus (HCMV); HFF cells, HCMV-luciferase reporter, 72 h; stronger effect = lower value; activity change, negative = inhibition, % at 57.5 µM; hit rate 4.5% among 410,000; in the data active means activity change below about -60%; inconclusive means no clear call, values can overlap the other calls; inactive means above about -39%
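Two compound doses tested in HFFs infected with HCMV-luciferase, MOI 1 PFU/cell, 72 h at 37C. Lysate luminescence read with OneGlo; data normalized against buffer-only and 10uM Salinomycin inhibitor controls.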
Lassa entry inh: qHTS for Inhibitors of binding or entry into cells for Lassa Virus. Lassa virus pseudotype entry inhibition, cell reporter. Potency, µM (top dose mostly 37.9 µM), for inactives: top-dose activity change, negative = inhibition, usual class: inhibitors. hit rate 1.2% among 300,000; calls by dose curve; tested in HEK293 cells; further: potency means the concentration at half of the fitted maximal effect; nearly all actives have a fitted effect of over 50% in size
HCV inh: qHTS Assay for Inhibitors of Hepatitis C Virus (HCV); Huh7.5.1 HCVcc-Cre infection, luciferase reporter, 44 h; Potency, µM (series often up to 41.8 µM), for the others: top-dose activity change, negative = inhibition, usual class: inhibitors; hit rate 3.4% among 340,000; AID 651820, 2012; active means well fitted inhibition curve with a large enough effect; inconclusive means small, poorly fitted or top-dose-only effect, or another doubt; inactive means no such curve, though single readings can be large or run the other way; further: potency means the concentration at half of the fitted maximal effect
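Seed cells (1,000/well) for 4 h; treat with compound and infect with HCVcc-Cre, moi about 0.5. Incubate 44 h, then detect luciferase activity.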
FMDV inh: High Throughput Screening for Foot and Mouth Disease Virus Antivirals | Potency, µM (doses to about 57.9 µM), for inactives: top-dose activity change, negative = inhibition, most hits filed as inhibitors | hit rate 1.2% among 410,000 | FMDV antiviral cell-based qHTS; calls by dose curve; tested in HEK293T cells; further: read-out not given here; potency means the concentration at half of the fitted maximal effect; nearly all actives have a fitted effect of over 45% in size
* marks the source's active call; other numbers are inactive results; ? = inconclusive; . = no result shown; [ ] = another dose, or the depositor's remark. On the % scale 0 is the no-effect control and ±100 the full control effect.

SMILES	MARV entry inh	HCMV antiviral	Lassa entry inh	HCV inh	FMDV inh
COc1ccc(CNc2nc3ccccc3n2CCN2CCCCC2)c(OC)c1	?	?	-23.0%	-14.5%	-1.2%
N=c1n(Cc2ccccc2)c2ccccc2n1CC(O)COc1ccccc1 (stereo unspecified)	3.66µM*	?	?	14.1µM*	?
COc1ccc(Br)cc1/C=N/Nc1ccccn1	.	60.2	.	11.2µM*	-12.0%
CCOc1cc(Cl)c(NC(C)=O)cc1OCC	7.9%	-63.1*	10.1%	?	-18.8%
Cc1nc2ccccc2n1CC(=O)NC(C)C1CC2CCC1C2 (stereo unspecified)	?	-64.8*	-19.4%	?	?
CCN(CC)S(=O)(=O)c1ccc(N2CCOCC2)c(NC(=O)c2cc(=O)[nH]c3ccccc23)c1	?	-18.2	7.8%	3.4%	-8.6%
O=C(NC(C(=O)N/N=C/c1ccccc1)c1n[nH]c(=O)c2ccccc12)c1ccccc1 (stereo unspecified)	?	21.7	1.8%	?	-2.7%
O=C(COC(=O)c1ccccc1C(=O)c1ccc(Cl)cc1)NCc1ccccc1	.	-32.4	.	-11.9%	-17.4%
O=C(CN1C(=O)c2ccccc2S1(=O)=O)Nc1ccccc1C(=O)NCc1ccco1	3.4%	41.6	0.4%	7.3%	-8.3%
O=C(Nc1ccc2[nH]ccc2c1)c1ccccc1	6.31µM*	100.6	2.82µM*	17.7%	-47.6%
CCOC(=O)c1c(C)n(-c2ccc(C)cc2)c2c(C(C(C)=O)C(=O)O)c(Br)c(O)c(O)c12 (stereo unspecified)	-29.0%	?	?	11.2µM*	0.0%
CCC1(C)Cc2c(sc3nc(SC)n(-c4ccc(C)cc4)c(=O)c23)CO1 (stereo unspecified)	9.1%[46.1 µM]	-3.3	-8.2%[46.1 µM]	.	-10.6%
COc1ccc(NC(=O)c2c(NC(=O)c3ccc(Br)cc3)sc3c2CCCC3)cc1	.	-62.7*	1.7%[46.1 µM]	.	?
CCN(CC)CCNc1ccnc2cc(Cl)ccc12	2.91µM*	0.3	-17.5%	5.62µM*	-21.0%
O=C(N1CCN(CCO)CC1)N1c2ccccc2C=Cc2ccccc21	?	91.1	1.5%	-1.5%	1.7%
CCC(CC)C(=O)c1c[nH]c(C(=O)NCc2ccccc2OC)c1	.	2.3	.	-21.0%	39.8µM*
COc1ccc(OCCC(=O)OCC(=O)Nc2cccc(S(=O)(=O)N3CCOCC3)c2)cc1	?	-5.9	2.9%	14.3%	-2.2%
CCN(CC)CCNC(=O)c1cnn(-c2ncc3c(n2)-c2ccc(OC)cc2CC3)c1C	.	.	.	.	-17.7%
COc1ccc(Nc2cc3[nH]c(-c4ccccc4)cc3cn2)cc1	.	1.1	.	.	.
CC(=O)Nc1ccc(CNc2nc(NC(C)C)nc3cc(-c4ccccc4)sc23)cc1	.	-98.1*	.	.	45.6%
COc1ccc(-c2ccc(NS(=O)(=O)c3ccc(NC(C)=O)cc3)cc2)nn1	.	22.9	?	.	15.5%
O=c1c2cc(N3CCOCC3)ccc2[nH]c(=S)n1CCN1CCCC1	-19.7%	63.8	-7.3%	0.8%	-15.9%
Cc1nc(N)sc1-c1csc(Nc2ccc(Cl)cn2)n1	?	-18.4	-8.9%	8.91µM*	15.2%
Nc1[nH]c(C(=O)c2ccccc2)c(-c2cccc(C(F)(F)F)c2)c1C(=O)NCCc1c[nH]c2ccccc12	.	-72.3*	.	.	.
CC1(c2ccc(Cl)cc2)NC(=O)N(CC(=O)N2CCN(C(=O)c3cccs3)CC2)C1=O (stereo unspecified)	.	6.1	.	.	-19.3%
SMILES	MARV entry inh	HCMV antiviral	Lassa entry inh	HCV inh	FMDV inh
Cc1ccc(C23CC4CC(CC(C(=O)N5CCN(C)CC5)(C4)C2)C3)cc1	-1.4%	0.0	.	2.51µM*	?
CC1CCN(S(=O)(=O)c2ccc3nc(N4CCN(c5ccccc5)CC4)ccc3c2)CC1	.	?	23.4%[46.1 µM]	17.2%	-5.1%
Cc1cc(/C=C(/C#N)C(=O)O)c(C)n1CCC(C)C	14.7%	-68.5*	8.5%	12.3%	8.4%
CSc1nc(SCC(=O)NC(c2ccccc2)c2ccccc2)c2c3c(sc2n1)CN(C)CC3	9.2µM*	-29.3	?	1.78µM*	-1.1%
Oc1ccc(-c2nc3ccccc3s2)c(O)c1	?	18.9	14.6%[46.1 µM]	-4.6%	22.2%
FC(F)Sc1nc2ccccc2[nH]1	-0.3%[14.2 µM]	11.0	-2.4%	4.4%	36.3%
Clc1ccc(C[n+]2cc(-c3ccccc3)n3c2CCC3)cc1Cl	?	-72.2*	?	-21.1%	0.0%
CCCn1c(N)c(C(=O)CSc2nc(C3CC3)n(-c3ccccc3)n2)c(=O)[nH]c1=O	-18.5%	-29.8	5.1%	-0.8%	0.7%
CN(Cc1cnn(-c2ccccc2)c1)C(=O)c1cccc(S(=O)(=O)N(C)c2ccccc2)c1	.	-26.1	.	.	0.0%
Cc1cc(Cl)ccc1OCC(=O)N1CCN(C)CC1	13.5%	45.1	12.0%	9.4%	10.0%
CC(C)=CCC[C@@](C)(O)[C@H]1CC=C(C)CC1	.	.	.	.	-8.6%
CCN(CC)/N=N/C1=C2C(C)=CC(C)=NC2N=N1 (stereo unspecified)	10.5%	.	.	.	.
CN(Cc1cccc(F)c1)C(=O)c1cccc(S(=O)(=O)N2CCN(Cc3ccccc3)CC2)c1	-20.3%	.	11.3%	-24.6%	?
Fc1ccc(-c2ncn(C3CCNCC3)c2-c2ccnc(Oc3ccc4c(c3)OCO4)n2)cc1	.	.	12.5µM*	.	.
COc1ccc(O)c(C(=O)c2cnn(C(=O)c3cc(C)oc3C)c2)c1	21.6%	-19.9	8.8%	14.3%	5.0%
O=C(N=Nc1c(O)[nH]c2ccc(Br)cc12)c1cc(-c2cccs2)nc2ccccc12	-7.7%[46.1 µM]	-60.6*	0.3%	?	?
Cc1ccc(C2c3[nH]c4ccccc4c3CCN2C(=O)c2ccccc2Br)cc1 (stereo unspecified)	.	-77.7*	?	.	-16.9%
CCCc1cc(C(=O)OCC(=O)NCCc2ccccc2)sc1C	.	?	.	.	-25.5%
Cc1ccc(NC(=O)C2(C)Cc3ccccc3C(=O)O2)cc1 (stereo unspecified)	.	-60.1*	.	-23.8%	18.8%
COc1ccc(Nc2nc(-c3sc(N)nc3C)cs2)cc1	21.4%	138.6	1.2%	?	-14.1%
COc1cc2ccccc2ccc1=NO	2.1%[46.1 µM]	-67.9*	-5.3%[46.1 µM]	?	2.3%
COc1cc(CCCN2C(=S)NC[C@H]2Cc2ccc(O)cc2)cc(OC)c1OC	.	-12.7	.	11.2µM*	-20.5%
S=C(NNc1ccnc2cc(Cl)ccc12)Nc1ccccc1Cl	?	-24.2	?	?	?
COC(=O)c1c(NC(=O)C2COc3ccccc3O2)sc2c1CCN(C(C)=O)C2 (stereo unspecified)	-4.5%	12.4	?	?	35.5µM*
CCc1c(C#N)c(SCCC(=O)Nc2ccc(C)cc2)nc2c1C(=O)CC(C)(C)C2	1.0%	-29.5	-4.2%	8.91µM*	-9.3%
